EPAC1 antagonist: qHTS for Antagonist of cAMP-regulated guanine nucleotide exchange factor 3 (EPAC1): primary screen; Rap guanine nucleotide exchange factor 3 (Homo sapiens), O95398; EPAC1 GEF assay, Rap1b-BODIPY-GDP exchange fluorescence; 0.14% of 360,000 active; Potency, µM (titrated, usually from 115 µM), for the others: at the top dose activity change, negative = inhibition, most hits filed as inhibitors;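 further: potency means the concentration at half of the fitted maximal effect; plate controls were vehicle for no effect and positive control for full effect; nearly all actives have a fitted effect of over 50% in size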
Target sequence (O95398 whole entry, looked up): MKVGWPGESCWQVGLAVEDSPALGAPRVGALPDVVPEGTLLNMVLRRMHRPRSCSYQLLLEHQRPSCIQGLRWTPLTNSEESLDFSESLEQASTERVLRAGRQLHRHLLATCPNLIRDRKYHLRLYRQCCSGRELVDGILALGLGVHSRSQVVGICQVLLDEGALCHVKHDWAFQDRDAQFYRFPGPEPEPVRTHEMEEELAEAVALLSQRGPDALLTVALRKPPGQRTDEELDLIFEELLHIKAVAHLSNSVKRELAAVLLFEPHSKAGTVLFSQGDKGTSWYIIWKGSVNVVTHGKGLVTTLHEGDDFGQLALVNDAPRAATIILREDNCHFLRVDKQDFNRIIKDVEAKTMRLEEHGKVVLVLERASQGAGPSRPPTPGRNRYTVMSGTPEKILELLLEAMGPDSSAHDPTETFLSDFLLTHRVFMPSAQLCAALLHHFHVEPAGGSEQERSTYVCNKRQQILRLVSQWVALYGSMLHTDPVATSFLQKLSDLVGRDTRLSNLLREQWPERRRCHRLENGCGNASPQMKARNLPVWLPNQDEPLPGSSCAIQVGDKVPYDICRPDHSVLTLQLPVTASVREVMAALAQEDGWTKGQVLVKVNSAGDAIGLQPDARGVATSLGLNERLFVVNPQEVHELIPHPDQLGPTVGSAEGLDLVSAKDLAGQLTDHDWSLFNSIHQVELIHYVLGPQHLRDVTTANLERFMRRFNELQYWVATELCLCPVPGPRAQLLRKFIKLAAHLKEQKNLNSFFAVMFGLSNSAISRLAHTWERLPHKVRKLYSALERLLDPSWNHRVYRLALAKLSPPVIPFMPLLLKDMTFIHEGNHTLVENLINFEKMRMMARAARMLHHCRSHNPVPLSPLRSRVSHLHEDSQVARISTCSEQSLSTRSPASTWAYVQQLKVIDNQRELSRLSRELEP
EPAC2 ag: qHTS for Agonist of cAMP-regulated guanine nucleotide exchange factor 4 (EPAC2): primary screen. Rap guanine nucleotide exchange factor 4 (Homo sapiens), Q8WZA2. EPAC2 activation, biochemical qHTS; response scale: 100% = 6.5 mM cAMP response. Potency, µM (highest dose often 154 µM), inactives show at the top dose activation, actives largely listed as activators. 0.079% of 360,000 active. AID 720711, 2013; further: potency means the concentration at half of the fitted maximal effect; nearly all actives have a fitted effect of over 50% in size
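Guanine nucleotide exchange by EPAC2 is measured as reduced fluorescence of BODIPY-GDP once it is released from 250 nM Rap1B. Plates are read kinetically for 30 min at room temperature; results are scaled to 6.5 mM cAMP.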
EPAC2 antagonist: qHTS for Antagonist of cAMP-regulated guanine nucleotide exchange factor 2 (EPAC2): primary screen. Rap guanine nucleotide exchange factor 4 (Homo sapiens), Q8WZA2. EPAC2 GEF exchange of Rap1B-BODIPY-GDP, fluorescence. Potency, µM (titrated, usually from 114 µM), inactives show at the top dose activity, negative = inhibition, most hits filed as inhibitors. 0.18% of 360,000 active. AID 720708, 2013; further: potency means the concentration at half of the fitted maximal effect; on the % scale 0 is the no-effect control and ±100 the full control effect; nearly all actives have a fitted effect of over 45% in size
EPAC1 ag: qHTS for Agonist of cAMP-regulated guanine nucleotide exchange factor 3 (EPAC1): primary screen; EPAC1 agonist qHTS, biochemical assay; response scale: 100% = response to 6.5 mM cAMP; 0.073% of 360,000 active; Rap guanine nucleotide exchange factor 3 (Homo sapiens), O95398; Potency, µM (titrated, usually from 154 µM), without a hit: at the highest dose activation, hits mostly activators; further: potency means the concentration at half of the fitted maximal effect; nearly all actives have a fitted effect of over 60% in size
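Nucleotide exchange by EPAC1 (100 nM) on Rap1B–BODIPY-GDP (250 nM) in the presence of 50 uM GDP is tracked fluorescently at 480/540 nm over 30 min. Signals are normalized to a 6.5 mM cAMP control.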
TRPML1 agonist: qHTS for Agonists of the Human Mucolipin Transient Receptor Potential 1 (TRPML1) | 0.12% of 410,000 active | TRPML1-expressing cells, Ca2+ dye fluorescence, FDSS | Mucolipin-1 (Homo sapiens), Q9GZU1 | activation, % (concentration not given with the values); in the data active means activation above about 50%; inconclusive means mostly about 30% to 49%; further: 0% is about no effect
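Kinetic FDSS Ca2+ read in Tet-induced TRPML1-DL cells (ABD Ca8 dye plus quencher, 45-90 min RT loading): baseline, then compound, then 110 s agonist window; EC80 agonist 54-4 at 4uM final added afterwards for a 110 s antagonist window.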
TRPML1 blocker: qHTS for Inhibitors of the Human Mucolipin Transient Receptor Potential 1 (TRPML1). activity change, negative = inhibition, % (concentration not given with the values). AID 624415, 2012. TRPML1-inducible cells, Ca2+ dye fluorescence, FDSS; hits give low values; inhibition of EC80 agonist-evoked calcium signal. 0.02% of 390,000 active. Mucolipin-1 (Homo sapiens), Q9GZU1; in the data active means activity change below about -50%; inconclusive means between about -30% and that limit;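 further: stimulus is agonist 54-4 at its EC80 concentration; on the % scale 0 is the no-effect control and ±100 the full control effect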
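Calcium fluorescence in TRPML1-DL cells induced overnight with Tet: a 110 s read after compound pin addition, then a 110 s antagonist read after challenge with 54-4 at 4 uM final (EC80).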
Numbers without * were called inactive; ? = inconclusive; · = no result shown; [ ] = remark or other dose. In the library only some 0.4% were active in any assay of this set; here they are far more common. Unless noted, the call rests on the fitted dose curve; in most records, active means well fitted curve in the direction sought with a large enough effect; inconclusive means small, poorly fitted or top-dose-only effect, or another doubt; inactive means no such curve, though single readings can be large; an effect the other way counts as inactive or inconclusive.

SMILES	EPAC1 antagonist	EPAC2 ag	EPAC2 antagonist	EPAC1 ag	TRPML1 agonist	TRPML1 blocker
CNc1snc(C)c1C(=O)OCC(=O)Nc1ccc(C)cc1F	-8.4%	-7.8%	-2.9%	56.2µM*	0.2	-6.0
N=C(N)c1ccc(N=Nc2c(O)ccc3c2[nH]c2ccccc23)cc1	39.8µM*	?	50.1µM*	?	0.7	40.2
O=C(COc1ccccc1C(=O)N/N=C\c1ccc(O)c(O)c1)N/N=C/c1ccc(O)c(O)c1	10µM*	-5.0%	9.5%	-8.7%	1.4	24.7
CC(=O)c1c(C)oc2c1cc(NS(=O)(=O)c1ccc(C(C)(C)C)cc1)c1ccccc12	·	·	·	·	28.0	-25.3
CC(/C=C1\SC(=S)N(CCC(=O)Nc2cccc(C(=O)O)c2)C1=O)=C\c1ccccc1	79.4µM*	6.2%	?	27.7%	1.5	-5.9
O=C(C1=NN(c2ccccc2)C2C(=O)N(c3ccc(Cl)cc3)C(=O)C12)c1ccccc1 (configuration not stated)	17.0%	14.1%	22.9%	17.0%	9.5	-9.9
COc1ccc(/C=C/c2nccc3ccccc23)cc1OC	·	·	·	·	-1.0	·
CN1/C(=C\C=C2/SC(=S)NC2=O)C(C)(C)c2ccccc21	48.9%	63.1µM*	97.6%	63.1µM*	85.4*	-1.8
CN(C)S(=O)(=O)c1cccc(-c2nn(-c3ccccc3)cc2/C=C2\SC(=S)NC2=O)c1	70.8µM*	-4.9%	-1.8%	5.5%	0.0	9.5
O=C(C[n+]1ccccc1Cl)c1ccc(Br)cc1	·	·	·	·	-0.2	·
CCCCCc1c(-c2ccccc2F)ncn1CCc1ccccc1OC	-20.5%	-0.5%	?	-9.1%	1.6	·
O=C(NCc1cccc(F)c1)c1cccc2c1C(=O)c1ccc(N3CCCC3)cc1S2(=O)=O	79.4%	?	124.4%	28.2µM*	?	0.4
COc1ccc(/C=C/c2ccnc3ccccc23)cc1	·	·	·	·	-0.4	·
C=C1C=C(C)n2ncc(C(=O)Nc3cccc4cnccc34)c2N1	·	·	·	·	0.2	·
Cc1sc2ccccc2[n+]1CCCCBr	·	·	·	·	0.2	·
CC1CN(C(=O)CCC(=O)NCc2ccccc2)c2ccccc2S1 (configuration not stated)	9.7%	14.2%	50.1µM*	-0.2%	-0.8	-7.7
COc1cc(C(c2c(C(=O)O)[nH]c3ccccc23)c2c(C(=O)O)[nH]c3ccccc23)ccc1OCc1ccccc1	39.8µM*	-3.8%	-25.8%	0.7%	0.4	-6.5
Cn1nc(-c2ccccc2)c2nc3ccccc3nc21	9.7%	100µM*	291.3%	9.5%	11.7	-3.5
Cc1nc(N2CCOCC2)c2c3c(sc2n1)CCC3	2.7%	1.8%	-14.4%	-7.5%	-1.1	-1.1
Cc1cc(C)c2nc(C(F)(F)F)nc(N3CC(C)OC(C)C3)c2c1 (configuration not stated)	-9.3%	-2.3%	10µM*	1.6%	0.4	2.3
CCCCCCCCCCCCCCCCOC(=O)N1CCN(/[N+]([O-])=N/Oc2ccc([N+](=O)[O-])cc2[N+](C)=O)CC1	·	·	·	·	1.5	4.0
N[C@@H](Cc1ccc(O)cc1)C(=O)NO	·	·	·	·	-0.6	·
CN(C)CCCN(C(=O)c1cc2cc([N+](=O)[O-])ccc2s1)c1nc2cc3c(cc2s1)OCCO3	?	26.8%	50.1µM*	19.1%	0.0	-0.9
Cc1cc(C)nc(/N=C(\N)Nc2ccc(CC(=O)OC(C)C)cc2)n1	-6.4%	-0.1%	0.6%	5.4%	68.4*	11.7
CCc1nc2c(OCc3ccc(C(F)(F)F)cc3)cccn2c1N(C)C(=O)c1ccc(C)cc1	-20.6%	-6.1%	15.8µM*	-31.1%	1.9	44.7
SMILES	EPAC1 antagonist	EPAC2 ag	EPAC2 antagonist	EPAC1 ag	TRPML1 agonist	TRPML1 blocker
Cc1ccccc1CN1Cc2cccc3c2[C@H](C=CC3)CC1=O	·	·	·	·	-0.3	·
O=C(c1ccco1)N1N=C2CCCCCC2C1(O)C(F)(F)F (configuration not stated)	6.1%	3.5%	79.4µM*	9.0%	-1.1	-2.5
CC(C)(C)n1ncc2c(=O)n(Cc3c(F)cc(Cl)cc3F)cnc21	·	·	·	·	1.6	-14.0
COc1cccc(-c2nc(SCC(=O)Nc3nc(-c4ccccc4)c(C)s3)[nH]c(=O)c2C#N)c1	?	-2.5%	25.1µM*	2.1%	1.2	11.6
C[C@@H]1[C@H](c2ccccc2)OCCS(=O)(=O)N1Cc1cccc(C(F)(F)F)c1	·	·	·	·	0.2	·
Cc1ccc2nc(/C(C#N)=C/c3ccc(-c4ccccc4C(=O)O)o3)[nH]c2c1	1.5%	17.1%	4.5%	24.3%	?	-15.5
COc1cccc(C(c2nnnn2CCc2ccccc2)N2CCN(c3ccccc3)CC2)c1OC (configuration not stated)	0.0%	12.3%	-2.3%	2.5%	87.7*	-9.1
CCCCC(=O)N(C)c1c(CC)nc2c(OCc3ccc(C#N)cc3)cccn12	1.3%	0.4%	?	1.4%	-0.9	·
CC1CCN(c2ccc3c(c2)S(=O)(=O)c2ccccc2C3=O)CC1	40.0%	27.9%	10.9%	89.1µM*	13.0	10.0
COc1ccc2ccccc2c1/C=N/NC(=O)c1cccc(Br)c1	-0.3%	0.4%	9.6%	-6.3%	2.2	29.1
COc1ccc(/C(O)=C/c2nc3ccccc3n(-c3ccccc3)c2=O)cc1	24.9%	89.1µM*	104.2%[57.1 µM]	1.2%	1.9	-7.8
CCOc1ccccc1NC(=O)C1CCN(c2nc(-c3ccc(OC)cc3)no2)CC1	61.4%	0.2%	1.6%	112µM*	-0.6	-9.6
CCOC(=O)N1CCN(/[N+]([O-])=N/Oc2ccc(C(F)(F)F)cc2[N+](=O)[O-])CC1	·	·	·	·	1.3	-24.5
c1ccc(-n2nnnc2-n2ccnc2)cc1	-15.1%	10µM*	-0.6%	-4.9%	-0.1	-2.2
COc1ccc(S(=O)(=O)Nc2cc3c(C(C)=O)c(C)oc3c3ccccc23)cc1	-2.2%	-9.7%	2.1%	-8.9%	62.4*	-13.5
COc1cccc(NC2c3ccccc3C(=O)N2Cc2ccco2)c1 (configuration not stated)	-18.8%	6.8%	-12.7%	0.3%	0.7	12.3
CCN1C(=O)[C@H]2[C@H]3[C@H](O)[C@H](O)CC(=O)[C@@H]3CC[C@H]2C1=O	·	·	·	·	-0.2	·

Screening data (PubChem)
